Experimental data reported in PubChem BioAssay (EPA / NIEHS).
Calls of active or inactive are those of the source. The calls were made as follows: active = hit-call score of the fitted dose curve at least 0.9, where 1 is the maximum; inactive = score below 0.9.

Read-out: Fatty acid synthase (Homo sapiens) (UniProt P49327)
Assay: LTEA_HepaRG_FASN: Life Technologies and Expression Analysis (LTEA) Assay for Fatty Acid Synthase (FASN) using HepaRG (AID 2283448);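 as to AC50: differentiated human HepaRG liver cells in serum-free induction medium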
Conditions: mRNA level, 48 h; actives raise or lower the signal
Outline: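 FASN transcript measured by TaqMan qRT-PCR, normalised to three housekeeping genes, after 48 h chemical exposure of HepaRG cells. Eight-point half-log series from 100 uM in 0.5% DMSO, duplicates; gain or loss fitted against vehicle.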

Fatty acid synthase (Homo sapiens), sequence (P49327 whole entry, looked up): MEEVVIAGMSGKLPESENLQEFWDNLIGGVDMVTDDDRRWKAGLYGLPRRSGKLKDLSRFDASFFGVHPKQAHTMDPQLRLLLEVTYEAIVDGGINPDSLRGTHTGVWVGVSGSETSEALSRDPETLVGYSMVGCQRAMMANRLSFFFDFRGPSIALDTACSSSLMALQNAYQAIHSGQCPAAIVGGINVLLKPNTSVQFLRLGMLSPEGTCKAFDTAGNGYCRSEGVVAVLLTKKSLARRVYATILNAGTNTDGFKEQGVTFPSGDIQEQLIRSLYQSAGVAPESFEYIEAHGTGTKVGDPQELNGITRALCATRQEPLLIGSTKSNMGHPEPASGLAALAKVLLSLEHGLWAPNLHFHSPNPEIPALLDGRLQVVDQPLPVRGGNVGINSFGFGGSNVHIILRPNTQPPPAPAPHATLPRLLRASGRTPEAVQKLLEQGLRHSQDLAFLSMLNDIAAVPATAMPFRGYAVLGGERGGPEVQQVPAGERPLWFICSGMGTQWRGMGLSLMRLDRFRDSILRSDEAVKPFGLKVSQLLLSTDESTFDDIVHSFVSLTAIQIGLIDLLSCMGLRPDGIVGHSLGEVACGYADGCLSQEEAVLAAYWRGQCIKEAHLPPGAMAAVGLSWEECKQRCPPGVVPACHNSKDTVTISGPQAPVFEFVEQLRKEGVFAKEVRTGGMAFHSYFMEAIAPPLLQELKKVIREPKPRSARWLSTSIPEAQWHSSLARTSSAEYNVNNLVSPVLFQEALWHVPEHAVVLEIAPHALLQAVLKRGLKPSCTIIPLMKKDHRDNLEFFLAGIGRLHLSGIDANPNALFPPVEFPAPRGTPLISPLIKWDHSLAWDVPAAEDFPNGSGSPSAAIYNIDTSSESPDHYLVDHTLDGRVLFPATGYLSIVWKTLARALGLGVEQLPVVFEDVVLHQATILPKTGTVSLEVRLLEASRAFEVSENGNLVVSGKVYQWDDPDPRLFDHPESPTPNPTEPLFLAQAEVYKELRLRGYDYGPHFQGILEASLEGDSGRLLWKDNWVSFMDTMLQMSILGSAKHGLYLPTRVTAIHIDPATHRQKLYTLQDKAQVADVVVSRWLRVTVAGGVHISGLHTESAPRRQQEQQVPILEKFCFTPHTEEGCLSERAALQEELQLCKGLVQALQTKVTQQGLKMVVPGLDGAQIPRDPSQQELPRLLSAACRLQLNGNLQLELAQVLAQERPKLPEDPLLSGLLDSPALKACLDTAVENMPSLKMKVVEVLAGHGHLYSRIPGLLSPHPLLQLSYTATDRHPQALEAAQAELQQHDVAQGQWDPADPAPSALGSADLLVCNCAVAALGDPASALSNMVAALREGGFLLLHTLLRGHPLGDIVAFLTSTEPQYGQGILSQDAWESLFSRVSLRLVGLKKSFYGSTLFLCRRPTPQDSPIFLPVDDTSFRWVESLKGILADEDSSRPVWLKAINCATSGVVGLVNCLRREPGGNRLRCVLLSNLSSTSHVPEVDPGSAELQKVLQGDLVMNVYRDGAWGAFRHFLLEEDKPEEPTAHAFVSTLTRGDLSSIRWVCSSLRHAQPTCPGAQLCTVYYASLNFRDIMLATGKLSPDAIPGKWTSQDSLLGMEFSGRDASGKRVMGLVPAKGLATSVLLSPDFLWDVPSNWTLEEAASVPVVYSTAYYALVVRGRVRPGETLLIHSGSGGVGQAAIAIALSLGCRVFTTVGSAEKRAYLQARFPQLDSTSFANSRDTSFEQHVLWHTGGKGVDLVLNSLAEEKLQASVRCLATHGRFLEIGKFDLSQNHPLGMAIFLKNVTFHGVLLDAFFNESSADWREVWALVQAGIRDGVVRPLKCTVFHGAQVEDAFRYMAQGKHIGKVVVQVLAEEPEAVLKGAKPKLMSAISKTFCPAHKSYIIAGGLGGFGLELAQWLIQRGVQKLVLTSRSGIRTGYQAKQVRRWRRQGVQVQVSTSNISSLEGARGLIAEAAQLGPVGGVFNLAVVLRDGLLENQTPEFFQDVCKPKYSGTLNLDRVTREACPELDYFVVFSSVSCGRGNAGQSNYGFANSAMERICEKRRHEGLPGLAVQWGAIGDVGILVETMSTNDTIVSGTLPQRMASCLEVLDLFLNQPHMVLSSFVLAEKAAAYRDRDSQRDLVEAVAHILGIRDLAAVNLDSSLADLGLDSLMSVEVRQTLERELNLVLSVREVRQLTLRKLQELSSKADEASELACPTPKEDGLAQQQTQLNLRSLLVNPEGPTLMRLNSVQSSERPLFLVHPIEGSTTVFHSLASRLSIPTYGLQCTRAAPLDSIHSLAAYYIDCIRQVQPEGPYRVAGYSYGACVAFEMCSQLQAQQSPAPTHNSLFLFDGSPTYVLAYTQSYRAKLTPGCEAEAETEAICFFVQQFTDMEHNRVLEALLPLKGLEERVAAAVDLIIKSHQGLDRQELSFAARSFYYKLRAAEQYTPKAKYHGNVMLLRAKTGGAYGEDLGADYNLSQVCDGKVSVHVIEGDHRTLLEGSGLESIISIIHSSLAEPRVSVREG

SMILES | outcome | AC50
O=c1c(-c2ccc(O)cc2)coc2cc(O)ccc12 | inactive | –
Oc1cccc(O)c1 | inactive | –
O=[N+]([O-])c1ccc(O)cc1 | inactive | –
CCC(=C(c1ccc(O)cc1)c1ccc(OCCN(C)C)cc1)c1ccccc1 | inactive | –
C#C[C@]1(O)CC[C@H]2[C@@H]3CCC4=CC(=O)CC[C@@H]4[C@H]3CC[C@@]21C | – | 50 µM (active)
COC(=O)CCCCC(=O)OC | inactive | –
CCCCCCCCCCCCc1ccccc1S(=O)(=O)O | – | 74.5 µM (active)
CC(=O)CC(C)(C)O | inactive | –
C[C@@H]1C[C@H]2[C@@H]3CCC4=CC(=O)C=C[C@]4(C)[C@@]3(F)[C@@H](O)C[C@]2(C)[C@@]1(O)C(=O)COP(=O)(O)O | inactive | –
O=C(O)c1ccccc1C(c1ccc(O)cc1)c1ccc(O)cc1 | inactive | –
Nc1cccc2c(N)cccc12 | – | 18.3 µM (active)
CC(O)CO (centres undefined) | inactive | –
c1ccc2c(c1)ccc1ccccc12 | inactive | –
CCCCCCCCOC(=O)CCCCCCCCC(=O)OCCCCCCCC | inactive | –
Oc1cc2ccccc2c2ccccc12 | inactive | –
CC(C)(C)c1cccc(C(C)(C)C)c1O | inactive | –
Cc1cc(C)c(O)c(C)c1 | inactive | –
Cc1cc(CCN2CCN(c3nsc4ccccc34)CC2)cc2c1NC(=O)CC2(C)C | – | 50 µM (active)
CN(C)C=O | inactive | –
OC1CCCCC1 | inactive | –
CC(=O)NC1(c2cccc(F)c2)CCN(CC[C@@]2(c3ccc(Cl)c(Cl)c3)CN(c3ccccc3)C(=O)CO2)CC1 | inactive | –
CCCCCCCCCCCCN1CCCC1=O | inactive | –
CCCCCCCCCCCCCCCS(=O)(=O)Oc1ccccc1 | inactive | –
N#C[C@@H]1CC(F)(F)CN1C(=O)CNC1CC2CCC(C1)N2c1ncccn1 (some centres undefined) | inactive | –
O=C(O)Cc1cc(I)c(Oc2cc(I)c(O)c(I)c2)c(I)c1 | – | 60.2 µM (active)
CN1CCN(c2ccccc2/C=C2\SCCN(c3ccc(Cl)c(Cl)c3)C2=O)CC1 | inactive | –
CCCCC(CC)COC(=O)CCCCC(=O)OCC(CC)CCCC (centres undefined) | inactive | –
CCCCCCC(=O)O | inactive | –

Read-out: Cyclin D2 (CCND2), CCND2 (gene 894)
Assay: LTEA_HepaRG_CCND2: Life Technologies and Expression Analysis (LTEA) Assay for Cyclin D2 (CCND2) using HepaRG (AID 2283449);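 also: CCND2 transcript measured by TaqMan qRT-PCR and normalised to three housekeeping genes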
Conditions: mRNA level, 48 h; actives raise or lower the signal
Outline: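 HepaRG, 48 h dosing, 8-pt half-log curve from 100 uM, 0.5% DMSO; duplicate wells. Readout: CCND2 transcript by microfluidic qRT-PCR, housekeeping-normalised; bidirectional fit vs DMSO baseline.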

SMILES | outcome
O=c1c(-c2ccc(O)cc2)coc2cc(O)ccc12 | inactive
O=[N+]([O-])c1ccc(O)cc1 | inactive
CCC(=C(c1ccc(O)cc1)c1ccc(OCCN(C)C)cc1)c1ccccc1 | inactive
C#C[C@]1(O)CC[C@H]2[C@@H]3CCC4=CC(=O)CC[C@@H]4[C@H]3CC[C@@]21C | inactive
CCCCCCCCCCCCc1ccccc1S(=O)(=O)O | inactive
CC(=O)CC(C)(C)O | inactive
C[C@@H]1C[C@H]2[C@@H]3CCC4=CC(=O)C=C[C@]4(C)[C@@]3(F)[C@@H](O)C[C@]2(C)[C@@]1(O)C(=O)COP(=O)(O)O | inactive
CC1=C(/C=C/C(C)=C/C=C/C(C)=C/C(=O)O)C(C)(C)CCC1 | inactive
CC(O)CO (centres undefined) | inactive
c1ccc2c(c1)ccc1ccccc12 | inactive
Cc1cc(C)c(O)c(C)c1 | inactive
CCN(CC)CCNc1ccc(CNC=O)c2sc3ccc(OC)cc3c(=O)c12 | inactive
CN(C)C=O | inactive
CC(=O)NC1(c2cccc(F)c2)CCN(CC[C@@]2(c3ccc(Cl)c(Cl)c3)CN(c3ccccc3)C(=O)CO2)CC1 | inactive
CCCCCCCCCCCCN1CCCC1=O | inactive
CCCCCCCCCCCCCCCS(=O)(=O)Oc1ccccc1 | inactive
N#C[C@@H]1CC(F)(F)CN1C(=O)CNC1CC2CCC(C1)N2c1ncccn1 (some centres undefined) | inactive
CN1CCN(c2ccccc2/C=C2\SCCN(c3ccc(Cl)c(Cl)c3)C2=O)CC1 | inactive
CCCCC(CC)COC(=O)CCCCC(=O)OCC(CC)CCCC (centres undefined) | inactive
CCCOC(=O)c1ccc(O)cc1 | inactive
CCCCCCC(=O)O | inactive
